Experimental data: PubChem BioAssay
Records with an inconclusive call do not appear. Activity calls are given as the source filed them.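 The calls were made as follows, unless noted: active = viability at or below 27.92% in each of two runs, the all-compound median minus 4 SD; inconclusive = no clear call, values can overlap the other calls; inactive = the rest.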

Tests used:
[1] = reducers of endogenous Her2 protein level, primary screen, SKBR3 breast tumor cells, AlphaScreen, ATP viability (AID 461;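 active = Her2 level under about 52% in both replicate screens, with viability over 70% of control, limit read from the data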;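 as to Her2 level: lower value means less Her2 protein in the cells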;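 as to viability: percent of carrier control wells set as 100% viability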); details: 18-24 h, measured here: SKBR3 viability, ATP luminescence, at 10 µM
[2] = molecular target: Receptor tyrosine-protein kinase erbB-2 (Homo sapiens) (UniProt P04626); assay: as above; details: 18-24 h, at 10 µM, stronger effect = lower value
Sequence of Receptor tyrosine-protein kinase erbB-2 (Homo sapiens) (P04626 whole entry, looked up): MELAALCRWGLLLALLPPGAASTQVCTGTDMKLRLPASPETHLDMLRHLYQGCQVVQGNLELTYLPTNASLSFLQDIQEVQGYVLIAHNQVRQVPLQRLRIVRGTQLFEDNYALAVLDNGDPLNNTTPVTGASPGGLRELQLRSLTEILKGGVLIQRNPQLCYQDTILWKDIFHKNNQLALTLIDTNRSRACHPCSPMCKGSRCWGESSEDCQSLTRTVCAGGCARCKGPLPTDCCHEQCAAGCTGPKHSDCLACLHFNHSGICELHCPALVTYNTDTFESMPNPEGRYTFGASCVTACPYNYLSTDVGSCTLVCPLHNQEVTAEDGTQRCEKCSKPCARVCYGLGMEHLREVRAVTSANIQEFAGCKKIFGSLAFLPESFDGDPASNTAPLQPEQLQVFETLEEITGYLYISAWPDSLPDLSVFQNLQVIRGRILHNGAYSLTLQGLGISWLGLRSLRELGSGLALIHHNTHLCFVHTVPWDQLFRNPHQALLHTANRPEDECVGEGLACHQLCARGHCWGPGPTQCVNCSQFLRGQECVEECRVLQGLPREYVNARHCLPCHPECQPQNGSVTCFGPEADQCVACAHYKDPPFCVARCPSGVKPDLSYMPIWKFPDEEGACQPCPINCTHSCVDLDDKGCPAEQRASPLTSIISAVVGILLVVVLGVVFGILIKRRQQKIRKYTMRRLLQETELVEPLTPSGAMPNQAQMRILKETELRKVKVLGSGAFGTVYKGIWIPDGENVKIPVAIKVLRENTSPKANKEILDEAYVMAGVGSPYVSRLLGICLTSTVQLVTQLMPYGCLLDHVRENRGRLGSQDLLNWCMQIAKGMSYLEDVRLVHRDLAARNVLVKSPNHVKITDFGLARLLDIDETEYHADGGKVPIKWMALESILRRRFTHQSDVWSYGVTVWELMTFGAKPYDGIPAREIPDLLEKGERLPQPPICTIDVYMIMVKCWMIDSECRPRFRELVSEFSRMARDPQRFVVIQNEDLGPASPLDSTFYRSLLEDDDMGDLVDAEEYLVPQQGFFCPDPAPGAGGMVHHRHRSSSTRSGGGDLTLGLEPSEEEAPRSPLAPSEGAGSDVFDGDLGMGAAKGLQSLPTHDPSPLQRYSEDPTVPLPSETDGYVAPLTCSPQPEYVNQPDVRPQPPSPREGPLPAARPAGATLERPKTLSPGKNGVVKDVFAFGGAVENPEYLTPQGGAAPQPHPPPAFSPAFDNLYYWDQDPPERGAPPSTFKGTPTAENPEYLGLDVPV

[3] = SK-BR-3 cell growth inhibitors, pilot screen, 24 h, human (AID 572;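 active = viability at or below 10% of carrier control in both of two separate runs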;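 also: compound exposure lasted between 18 and 24 h rather than exactly 24 h; 100% = carrier-treated control wells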); details: SK-BR-3 viability, CellTiter-Glo luminescence, at 10 µM, stronger effect = lower value
[4] = HUVEC growth inhibition – cell-based, human, primary screen (AID 575;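 active = viability at or below 30% in both replicate assays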;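 also: 100% = median of untreated cell wells with 0.1% DMSO on each plate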); details: HUVEC proliferation, CellTiter-Glo luminescence, 72 h; at 10 µM; stronger effect = lower value
[5] = growth inhibitors of H69AR lung tumor, primary screen, human, duplicate replicates (AID 580;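 active = viability at or under a set limit in both replicates, limit being median viability minus 3 SD, cut at about 48% in these data, passing the limit was not always enough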;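 also: 100% = mean luminescence of untreated wells and 0% = no signal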); details: H69AR lung tumor cells viability, ATP luminescence, 72 h; at 10 µM; stronger effect = lower value
[6] = reversal of MRP1-mediated doxorubicin resistance, pilot screen, H69AR cells, doxorubicin co-treatment (AID 601;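 active = viability loss from added drug above about 55%, and viability with drug at most 40%, in both replicates, limit read from the data, passing the limit was not always enough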); details: CellTiter-Glo, 72 h, at 10 µM; for differential viability (reversal): stronger effect = higher value
[7] = 384-well plate pilot, post-Golgi transport modulator project, inhibition of yeast transport mutant growth (AID 636; in the data active = inhibition above about 31%); details: absorbance 615 nm, about 18 h, stronger effect = higher value
[8] = growth suppression of yeast trafficking mutant, preliminary HTS, modulators of trafficking downstream of Golgi apparatus project, 1536-format plate, OD 615 nm (AID 637; in the data active = inhibition above about 30%); details: yeast transport mutant growth, absorbance 615 nm, 18 h; stronger effect = higher value
[9] = OD615 S. cerevisiae growth inhibition, permissive medium, pilot counter-assay, permissive growth control for S. cerevisiae lifespan shortening project (AID 705;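 active = growth inhibition above 25% in both replicates, a cutoff set 3 SD above the mean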); details: OD615, 24 h, at 10 µM, stronger effect = higher value
[10] = Restrictive medium S. cerevisiae growth inhibition, OD615, pilot screen of yeast lifespan reduction project, restrictive growth control (AID 706;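 active = growth inhibition above a set limit, 3 SD over mean compound inhibition, in both replicates, cut at about 43% in these data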;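 also: modified DeaD lifespan yeast strain shifted to restrictive glucose medium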); details: OD615, 48 h, at 10 µM, stronger effect = higher value
[11] = viability gain of MRP-1-high H69AR cells under doxorubicin, pilot screen, MRP-1 activator project, CellTiter-Glo, duplicate (AID 807;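 active = viability increase at or above a cutoff of the median across tested compounds plus 3 SD, cut at about 8.5% in these data, passing the limit was not always enough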;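 also: compound pretreatment 18-22 h then 72 h combined with doxorubicin; 0% = doxorubicin alone and 100% = vehicle without doxorubicin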); details: H69AR viability with doxorubicin, CellTiter-Glo luminescence; at 10 µM; stronger effect = higher value
[12] = growth suppression of beta-catenin knockout HCT116, pilot screen, human colon tumor cells (AID 823;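 active = cell viability at or below a set limit in both duplicate runs, the limit being the all-compound median minus 4 SD, cut at about 23% in these data, passing the limit was not always enough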;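 also: 0% = wells killed by 20 µM Hyamine and 100% = untreated DMSO cell wells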); details: CellTiter-Glo, 60 h, at 10 µM, stronger effect = lower value
[13] = growth suppression of PTEN-deleted HCT116, pilot screen, cell-based, HCT116 clonal line, CellTiter-Glo (AID 824); details: 60 h, at 10 µM, stronger effect = lower value;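 also: 0% = 20 µM Hyamine control and 100% = vehicle cell control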
[14] = inhibitors of the yeast RAM network, pilot screen, dse1pr::URA3 reporter, 5-FOA selection (AID 869;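 active = inhibition over a set limit, the all-compound mean plus 3 SD, in both replicate runs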;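 also: 0% = DMSO wells with no growth and 100% = 10 µM 1-NA-PP1 with full growth; RAM network block rescues cells from 5-FOA so hits raise OD615 growth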); details: S. cerevisiae dse1pr::URA3 5-FOA growth, OD615, 2 d; at 10 µM; stronger effect = higher value; strain carries analog-sensitive mutant Cbk1 kinase
[15] = RAM signaling pathway blockade in yeast – S. cerevisiae, Pdr1DBD-CYC8 efflux-inhibited sensitized strain, primary screen (AID 1298;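 active = RAM network inhibition above 8.4% in each of two replicates, 3 SD over the compound average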;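 also: 0% = DMSO untreated cells without growth and 100% = 10 µM 1-NA-PP1 full growth; higher means more yeast growth rescued from 5-FOA killing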); details: S. cerevisiae cbk1-as DSE1-URA3 strain, 5-FOA growth OD615, 2 d; at 50 µM; stronger effect = higher value
[16] = H69AR cells + 2 uM doxorubicin, measured here: viability with 2 uM doxorubicin, stronger effect = lower value
[17] = H69AR cells, compound alone cytotoxicity

SMILES	viability [1]	Her2 level [2]	viability [3]	viability [4]	viability [5]	differential viability (reversal) ([6]; H69AR cells + 2 uM doxorubicin)	viability [6, 16]	viability [6, 17]	inhibition [7]	inhibition [8]	growth inhibition [9]	growth inhibition [10]	viability increase [11]	viability [12]	viability [13]	inhibition [14]	RAM network inhibition [15]
COCCCNC(=O)CC1Oc2ccccc2NC1=O (stereo not given)	86.5%	100% (inactive)	86.5% (inactive)	111% (inactive)	83.3% (inactive)	-5.41% (inactive)	88.7%	83.3%	-5.73% (inactive)	-2.83% (inactive)	-2.61% (inactive)	-1.36% (inactive)	0.06% (inactive)	97.6% (inactive)	102% (inactive)	1.65% (inactive)	2.25% (inactive)
CCCn1cc(SCC(N)=O)c2ccccc21	86.5%	102% (inactive)	86.5% (inactive)	90.6% (inactive)	91.2% (inactive)	-13.4% (inactive)	105%	91.2%	-4.93% (inactive)	4.83% (inactive)	-9.29% (inactive)	-15.9% (inactive)	-1.96% (inactive)	100% (inactive)	95.6% (inactive)	0.545% (inactive)	0.42% (inactive)
CCCCN(C(=O)c1ccc(Cl)cc1)C1CC2CCC(C1)N2C (stereo not given)	87.5%	120% (inactive)	87.5% (inactive)	78.2% (inactive)	85.1% (inactive)	3.96% (inactive)	81.2%	85.1%	-5.6% (inactive)	-4% (inactive)	-9.97% (inactive)	1.71% (inactive)	-2.41% (inactive)	85.3% (inactive)	89.3% (inactive)	1.62% (inactive)	-0.05% (inactive)
COc1ccc(C(c2sc3nc(C)nn3c2O)N2CCCCC2)cc1 (stereo not given)	90%	94.5% (inactive)	90% (inactive)	111% (inactive)	81.8% (inactive)	-13.7% (inactive)	95.5%	81.8%	-2.95% (inactive)	1% (inactive)	-3.33% (inactive)	8.2% (inactive)	-1.47% (inactive)	100% (inactive)	95.2% (inactive)	0.45% (inactive)	3.51% (inactive)
CC(=O)Nc1ccc(N=Cc2ccc[nH]2)cc1	97.5%	87.5% (inactive)	97.5% (inactive)	95.3% (inactive)	88.5% (inactive)	-1.47% (inactive)	90%	88.5%	1.28% (inactive)	-5.5% (inactive)	-11.4% (inactive)	-5.65% (inactive)	-1.9% (inactive)	90.7% (inactive)	92.8% (inactive)	0.435% (inactive)	3.68% (inactive)
Cc1ccc(CNC(=O)C2CCCN(S(=O)(=O)c3cnc[nH]3)C2)cc1 (stereo not given)	94%	110% (inactive)	94% (inactive)	94.5% (inactive)	106% (inactive)	13.9% (inactive)	92.3%	106%	-2.13% (inactive)	-3.61% (inactive)	0.76% (inactive)	6.6% (inactive)	0.52% (inactive)	109% (inactive)	102% (inactive)	0.415% (inactive)	1.04% (inactive)
O=c1c2ccccc2nc2n1CCN2	84%	95.5% (inactive)	84% (inactive)	91.9% (inactive)	109% (inactive)	26.2% (inactive)	83.3%	109%	-0.93% (inactive)	5.16% (inactive)	-3.22% (inactive)	-1.61% (inactive)	0.22% (inactive)	101% (inactive)	104% (inactive)	1.84% (inactive)	-0.47% (inactive)
O=C1CN(c2nc3ccccc3n3cnnc23)CC(=O)N1CCc1ccccc1	91.5%	100% (inactive)	91.5% (inactive)	104% (inactive)	102% (inactive)	12% (inactive)	90.2%	102%	-0.38% (inactive)	-1.17% (inactive)	-6.92% (inactive)	-3.06% (inactive)	0.25% (inactive)	102% (inactive)	95.9% (inactive)	3.38% (inactive)	5.88% (inactive)
C=CCn1c(SCc2cccc(C#N)c2)nnc1-c1ccccc1O	86.5%	102% (inactive)	86.5% (inactive)	85.9% (inactive)	92.4% (inactive)	0.595% (inactive)	91.8%	92.4%	-4.4% (inactive)	-1.5% (inactive)	4.16% (inactive)	3.15% (inactive)	-4.01% (inactive)	96.2% (inactive)	88.4% (inactive)	2.62% (inactive)	8.45% (inactive)
O=C1CC(c2cccnc2)c2cc3c(cc2N1)OCO3 (stereo not given)	99.5%	108% (inactive)	99.5% (inactive)	88.7% (inactive)	104% (inactive)	18.4% (inactive)	85.7%	104%	-0.13% (inactive)	-9.18% (inactive)	-2.55% (inactive)	1.1% (inactive)	-1.75% (inactive)	105% (inactive)	99.8% (inactive)	1.17% (inactive)	0.51% (inactive)
